Bioassay records deposited in PubChem by National Center for Advancing Translational Sciences (NCATS).
Most compounds without a hit are left out; they make up all but 1.2% or so of the library.
AMA1-RON2 inh – disrupts binding of P. falciparum AMA1 to RON2. AlphaScreen AMA1-biotinylated RON2 peptide binding. Potency, µM (titrated, usually from 58.2 µM), for inactives: top-dose activity change, negative = inhibition, most hits filed as inhibitors. 0.2% of 360,000 active;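 further: potency means the concentration at half of the fitted maximal effect; 0% = vehicle wells and -100% = peptide control; nearly all actives have a fitted effect of over 45% in size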
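AMA1 (3D7) with his tag at 25 nM final met compounds first, then biotinylated RON2 peptide at 25 nM; detection used donor plus acceptor beads, 10 µg/mL apiece, read by AlphaScreen after 30 min at room temperature.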
LmPK inhibitor – LmPK (Leishmania mexicana) enzyme inhibition. Q27686. purified LmPK, Kinase-Glo ATP luminescence, 1 h. Potency, µM (top dose mostly 57.5 µM), without a hit: at the top dose activity change, negative = inhibition, hits mostly inhibitors. 0.37% of 290,000 active. AID 1721; further: potency means the concentration at half of the fitted maximal effect; on the % scale 0 is the no-effect control and ±100 the full control effect
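ATP generated from ADP (0.1 mM) and PEP (0.5 mM) by 0.1 nM LmPK over 1 h at room temperature (pH 7.2 imidazole buffer) was detected by coupled luciferase luminescence. Values were normalized to uninhibited and no-enzyme wells.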
Tb PYK inh – blocks Trypanosoma brucei pyruvate kinase. Q57TT1. TbPYK enzyme, Kinase-Glo Plus ATP luminescence, 45 min. Potency, µM (top dose mostly 76.8 µM), for inactives: top-dose activity, negative = inhibition, usual class: inhibitors. 0.12% of 410,000 active. AID 624173; further: potency means the concentration at half of the fitted maximal effect; on the % scale 0 is the no-effect control and ±100 the full control effect; nearly all actives have a fitted effect of over 50% in size
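Enzyme and substrate buffer are dispensed first and compound is pin-transferred. ADP at 130 uM final then starts the reaction, which runs 45 min at room temperature. Detection reagent is added for 10 min before luminescence is imaged.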
FBPA Giardia inh – blocks Giardia fructose-bisphosphate aldolase activity. A8B2U2. purified Giardia FBPA. Potency, µM (doses to about 59.6 µM), inactives show top-dose activity, negative = inhibition, actives largely listed as inhibitors. 0.71% of 290,000 active; further: potency means the concentration at half of the fitted maximal effect; on the % scale 0 is the no-effect control and ±100 the full control effect; nearly all actives have a fitted effect of over 55% in size
Target sequence (A8B2U2 whole entry, looked up): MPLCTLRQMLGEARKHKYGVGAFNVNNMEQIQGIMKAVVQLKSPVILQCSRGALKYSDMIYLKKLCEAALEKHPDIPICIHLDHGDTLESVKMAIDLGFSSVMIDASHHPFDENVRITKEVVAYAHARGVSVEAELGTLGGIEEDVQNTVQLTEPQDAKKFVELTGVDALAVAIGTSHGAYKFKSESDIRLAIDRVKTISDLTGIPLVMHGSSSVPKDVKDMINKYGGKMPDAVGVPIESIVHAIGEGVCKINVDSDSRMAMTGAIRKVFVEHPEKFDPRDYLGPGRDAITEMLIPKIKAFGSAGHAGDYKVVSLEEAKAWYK
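Giardia FBPA (40 nM reagent) was preincubated 10 min at RT with compound (up to 57.5 uM final), then substrate plus GAPDH/TPI/NAD/arsenate coupling system with diaphorase/resazurin was added; resorufin fluorescence (525/598 nm) was read after 20 min.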
NS1 function inh – inhibitors of influenza NS1 protein function. AID 2326. Potency, µM (top dose mostly 46.1 µM), without a hit: top-dose activity, positive = more growth. 0.4% of 270,000 active; calls by dose curve; further: potency means the concentration at half of the fitted maximal effect; actives are rising curves; nearly all actives have a fitted effect of over 50% in size
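Compounds were scored for reversing the slow growth caused by influenza A NS1 in S. cerevisiae, measured by optical density at 600 nm. Assay medium contained 2% galactose at pH 6.0; NS1-free yeast of the same strain were the positive control.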
Flu NS1 inh – validation of influenza NS1 protein function inhibitors | shares compounds with NS1 function inh | activity change, negative = inhibition, % at 32.9 µM | 1,400 tested, under 10 active | influenza NS1 function cell assay, 15-point titration; calls by dose curve; further: 0% is about no effect
* hit, by the source's call; ? = inconclusive; / = no result given; [ ] = remark or other dose. Unless noted, the call rests on the fitted dose curve; in most records, active means well fitted curve in the direction sought with a large enough effect; inconclusive means small, poorly fitted or top-dose-only effect, or another doubt; inactive means no such curve, though single readings can be large; an effect the other way counts as inactive or inconclusive.

SMILES	AMA1-RON2 inh	LmPK inhibitor	Tb PYK inh	FBPA Giardia inh	NS1 function inh	Flu NS1 inh
COc1ccccc1NC(=O)C1CCCN(c2ncnc3onc(-c4ccc(F)cc4)c23)C1 (stereo unspecified)	/	/	3%	/	/	/
O=C(NCCN1C(=O)S/C(=C\c2ccc(F)cc2)C1=O)C1CCN(S(=O)(=O)c2cccs2)CC1	8%	8%	-2%	-2%	?	2
Oc1c(C(Nc2cccc(C(F)(F)F)c2)c2cccnc2)ccc2cccnc12 (stereo unspecified)	-34%	11%	133%	?	-17%	/
Cc1ccc(C(=O)NNC(=S)NC(=O)c2ccccc2)cc1	40%	/	-12%	/	/	/
COC(=O)N1C(C)=Cc2ccccc2C1C/C(C)=C/C(C)=O (stereo unspecified)	/	-1%[11.5 µM]	/	-1%	/	/
Cc1ccc(-n2ncc(C(=O)NCCc3ccccc3)c2C2CCN(C(=O)OC(C)(C)C)CC2)c(C)c1	/	/	-1%	/	/	/
O=C1OC2C(O)C(O)OC2C1O (stereo unspecified)	/	/	-8%	/	/	/
O=C(NCC1CCCO1)C(c1cccs1)N(Cc1cccs1)C(=O)c1ccc(-c2ccccc2)[nH]1 (stereo unspecified)	-30%	0%	-5%	1%	13µM*	-30
COC(=O)c1ccc(CSc2nnc(NCc3ccccc3)s2)o1	5%	10%	-17%	2%	14µM*	?
Cc1cc(OCC(=O)NC(Cc2ccc(Cl)cc2)C(=O)O)c2c3c(c(=O)oc2c1)CCCC3 (stereo unspecified)	-14%	-5%	-5%	4%	3.2µM*	7
Cc1cccc(Cn2cc(S(=O)(=O)c3ccccc3)c(=O)c3cc(F)c(N4CCOCC4)cc32)c1	/	/	-5%	/	/	/
CC(=O)OC1CC2C(C)(C)C(O)C=C[C@@]2(C)C2CC[C@@]3(C)C(c4ccoc4)OC(=O)C4OC43[C@]12C (stereo partly specified)	/	/	/	6%	/	/
Cc1ccc(NC(c2nnc(-c3ccccc3)o2)c2ccccc2F)c([N+](=O)[O-])c1 (stereo unspecified)	/	/	-6%	/	/	/
CCc1ccccc1NC(=O)C1CCCN(C(=O)c2cnn(-c3ccccc3)c2-n2cccc2)C1 (stereo unspecified)	/	/	-7%	/	/	/
CCOc1ccc(NC(=S)NCc2ccc3[nH]c(C)cc3c2)cc1	53%	-10%[11.5 µM]	-1%	-1%	/	/
CN(Cc1ccccc1)C(=O)COC(=O)c1ccccc1NS(=O)(=O)c1cccc(N)c1	-20%	7%	-3%	20%	22µM*	1
COc1cc(/C=N/NC(=O)c2sc3nc(C)cc(C)c3c2N)ccc1O	11%	-2%	-9%	2%	?	5
N#Cc1nc(COc2ccc(Cl)cc2Cl)oc1N1CCN(c2ccccc2)CC1	?	5%	2%	-2%	11µM*	16
CC(OC(=O)CCCCCN=C1NS(=O)(=O)c2ccccc21)C(=O)Nc1cc(Cl)cc(Cl)c1 (stereo unspecified)	-13%	1%	-2%	-4%	13µM*	6
Cc1oc(CSCC2CCCO2)cc1C(=O)O (stereo unspecified)	-9%	-7%	0%	-5%	6%	/
Nc1c2ccccc2nc2c(O)cccc12	/	/	/	0%[21.7 µM]	/	/
O=C(O)c1cccc(-n2sc3ccccc3c2=O)c1	-4%	/	?	/	/	/
c1ccc(COc2cccc(CNCc3cccnc3)c2)cc1	-8%	-1%	2%	-8%	4%	/
O=C(Nc1nc(-c2ccccc2)cs1)c1ccc(S(=O)(=O)N2CCc3ccccc32)cc1	-9%	3%	0%	16%	5µM*	?
O=C(N/N=C/c1cccc(O)c1)c1ccc(COc2ccccc2Br)cc1	4%	3%	-7%	-4%	?	?
CC1=NN(c2ccc(C(=O)OC(C)C)cc2)C(=O)/C1=C\C=C\c1ccco1	0%	4%	0%	-1%	11µM*	3
COC(=O)[C@@H]1C[C@H]1[C@@H](NC(=O)c1cc(C)nn1C)c1ccccc1	/	/	/	10%	/	/
